Read-outs that look alike come from different tables or passages of the source. The whole screen tested about 13,000 compounds, of which about 3,200 (25%) showed an effect of 50% or more. The list shows a part of the results.

The test has as its system P. falciparum stage V gametocytes. On the set-up: BacTiter-Glo ATP luminescence viability of purified stage V gametocytes in 384-well plates, per cent inhibition versus DMSO. As to conditions: 48 h, 5 µM, inhibitor.

`COc1ccc(Cc2c(N)nc3nc(N)nc(N)c3c2C)cc1` [TCMDC-138061]: the “% Inhibition” value is 18.63%.

`O=C(NC1CCC(CN2CCC(c3c[nH]c4ccccc34)CC2)CC1)c1csc(-c2cccc(Cl)c2Cl)n1` (centres unmarked) [TCMDC-140351]: the “% Inhibition” value is given as -28.23%. Turning to `NC(N)=NN=CC(=O)Nc1cccc(C(F)(F)F)c1` [TCMDC-137563], the “% Inhibition” value is reported as 10.63%.

With `Cc1cc(NC(=O)NCCN2CCC(NS(=O)(=O)c3ccc(Br)cc3)C2)c2ccccc2n1` (stereo not drawn) [TCMDC-136139], the “% Inhibition” value is reported as 5.798%. For the compound `CC(C)[C@H](NC(=O)c1ccc(O)c(-c2ccc(Cl)c(Cl)c2)c1)C(=O)NCCN1CCCC1` [TCMDC-140828], the “% Inhibition” value is given as 38.9%.

Regarding `Clc1ccc(CNc2nc(NCCc3cnc[nH]3)nc(N3CCCC4CCCCC43)n2)cc1` (stereo not drawn) [TCMDC-139743], the “% Inhibition” value is recorded as 10.44%.

Consider `O=c1c2ccccc2nc(/C=C/c2ccc([N+](=O)[O-])cc2)n1-c1ccccn1` [TCMDC-125664], for which the “% Inhibition” value is 33.94%. On the same count and under the same terms, the value for `CCOc1cc(CC)ccc1C1CCN(CCN2CCC(CNC(=O)c3ccc(-c4ccc(C#N)cc4)cc3)CC2)CC1` [TCMDC-138847] was 107.7%. Same read-out and setting: in the case of `NC(N)=NC(=O)Nc1cc(Cl)c(Cl)c(Cl)c1` [TCMDC-137465] it was -8.846%; in that of `O=C(NC1CCCC1)c1cc2c(=O)n3ccccc3nc2nc1NCCc1ccccc1` [TCMDC-125350], 42.55%; in that of `COc1cc(Cc2cnc(N)nc2N)c2c(c1OC)OC(C)(C)C=C2` [TCMDC-138038], -2.785%.

`Cc1cnc(N)c(/C=C/c2cncc(C(=O)NCCc3ccc(Cl)cc3Cl)c2)c1` [TCMDC-134509]: the “% Inhibition” value is on record as -9.663%. The same measure, in the same setting: the value for `COc1ccc2c(c1C1CCN(CCCCNC(=O)c3ccc(NC(=O)c4ccc(Cl)cc4)cc3)CC1)CCCC2` [TCMDC-138553] was 46.07%; that for `CCCCc1cc(Cc2cnc(N)nc2N)cc(OC)c1OC` [TCMDC-137876] was -18.26%. The same measure, in the same setting: the value for `CCCCCN1CCCC(NS(=O)(=O)c2cccc(C(=O)Nc3cccc(C(F)(F)F)c3)c2)C1` (centres unmarked) [TCMDC-132768] was 75.62%; that for `Oc1ccc(CCNc2nc(NCCCOc3ccccc3-c3ccc(C(F)(F)F)cc3)nc(N3CCNCC3)n2)cc1` [TCMDC-134139] was 56.06%; that for `Cc1ccc(C2=NNC3(S2)C(=O)N(C)c2ccccc23)cc1` (centres unmarked) [TCMDC-123863] was 24.25%. Same read-out and setting: the value for `O=C(NCCNc1ccnc(NCc2ccc(F)cc2)n1)c1cc2ccccc2s1` [TCMDC-133646] was -28.02%. `CC(C)(C)OC(=O)N[C@@H](Cc1ccccc1)C(=O)Nc1cccc(-c2cccc(NC(=O)[C@H](Cc3ccccc3)NC(=O)OC(C)(C)C)c2)c1` [TCMDC-131873]: the “% Inhibition” value is given as -20.04%. Turning to `CCCC(C)NC(=O)/C=C/c1ccccc1-c1cccc(OC)c1` (centres unmarked) [TCMDC-136229], the “% Inhibition” value is recorded as -11.68%. As to `CC(C)NCc1cccc(-c2cccc(-c3nc4ccccc4[nH]3)c2)c1` [TCMDC-132748], the “% Inhibition” value was 37.6%. `CN1CCc2cc(I)c(O)cc2C1Cc1ccccc1Cl` (centres unmarked) [TCMDC-137321]: the “% Inhibition” value was determined as -44.87%. Still for that read-out and setting: in the case of `COc1cc2nc(-c3ccccc3)nc(N3CCN(C(=O)c4ccco4)CC3)c2cc1OC` [TCMDC-125059] it was -9.427%; in that of `COc1nc2c(CCN3CCC(NCc4ccc5c(n4)NC(=O)CO5)CC3)c(Cl)cnc2cc1F` [TCMDC-135766], -7.442%. The same measure, in the same setting: in the case of `O=C(Nc1cc(C(F)(F)F)cc(C(F)(F)F)c1)Nc1cc(C(F)(F)F)cc(C(F)(F)F)c1` [TCMDC-123956] it was -66.5%. As for `COc1c(C2CCN(CCCCNC(=O)c3ccc(NC(=O)c4ccc(C#N)cc4)cc3)CC2)ccc2c1CCCC2` [TCMDC-138664], the “% Inhibition” value is 116.8%. On the same count and under the same terms, in the case of `O=C(N[C@H]1CCN(Cc2ccc(OCCN3CCCC3)c3ccccc23)C1)c1ccc(Cl)c(Cl)c1` [TCMDC-140268] it was 76.23%; in that of `CO/C(=C\C=C\c1cc2cc(Cl)c(Cl)cc2[nH]1)C(=O)NC1CC2CCC(C1)N2C` (centres unmarked) [TCMDC-139038], 73.28%; in that of `CCCc1cc(N2CCC(N3CCCC3)CC2)nc(Nc2ccc(OC)cc2)n1` [TCMDC-132387], 2.102%.

Take `COc1ccc(CCNCCCCCCNCCc2ccc(-c3ccccc3)cc2)cc1OC` [TCMDC-131267]: the “% Inhibition” value is on record as 96.14%. For the compound `O=C(NC1CCC(CN2CCC(c3c[nH]c4ccccc34)CC2)CC1)c1cc2ccccc2s1` (centres unmarked) [TCMDC-139710], the “% Inhibition” value (% Inhibition) was -31.58%. Regarding `O=C(c1ccc(Cl)cc1)C1CCCN(C2CCN(CCc3ccccc3)CC2)C1` (stereo not drawn) [TCMDC-124655], the “% Inhibition” value is on record as -36.02%. With `CN1CC[C@H](N(Cc2ccccc2F)c2ccc(C#N)c(Cl)c2)C1` [TCMDC-137035], the “% Inhibition” value came to 21.12%.

With `FC(F)(F)c1cccc(Nc2nc(-n3ccnc3)nc(-n3ccnc3)n2)c1` [TCMDC-123871], the “% Inhibition” value was found to be 5.028%. For `O=C(NC1CCC(CN2CCC(c3c[nH]c4ccccc34)CC2)CC1)c1cc2ccccc2s1` (centres unmarked) [TCMDC-139722], where the note is “% Inhibition”, the “% Inhibition” value is recorded as 56.81%. With `CCCCOC(=O)c1ccc(Nc2cc(C)nc3ccc(OC)cc23)cc1` [TCMDC-124192], the “% Inhibition” value is recorded as 8.663%. On the same count and under the same terms, in the case of `O=C(Nc1ccc(Cl)c(Cl)c1)Nc1ccc2nccc(N3CCN(Cc4ccccc4)CC3)c2c1` [TCMDC-139649] it was 65.98%. As for `O=C(Cc1ccc([N+](=O)[O-])cc1)N1CCc2cc3nccc(N4CCN5CCC[C@@H]5C4)c3cc21` [TCMDC-140039], the “% Inhibition” value was -19.96%. With `CC(C)C1C(O)=C(c2ccc3ccccc3c2)C(=O)N1CC1CCCCC1` (centres unmarked) [TCMDC-141719], the “% Inhibition” value is on record as 18.57%.

In the case of `Cc1ccc(NC(=O)c2ccc3ncccc3c2)cc1OC1CCN(CCC(C)C)CC1` [TCMDC-133975], the “% Inhibition” value is 32.86%. On the same count and under the same terms, the value for `O=C(CNc1ccncc1)c1c[nH]c2ccccc12` [TCMDC-124024] was 4.031%.

For the compound `Oc1cc2ccccc2cc1CNC1CCCCC1` [TCMDC-131977], the “% Inhibition” value was determined as -28.97%. The same measure, in the same setting: in the case of `CC[C@H](N=C(Nc1ccc(C#N)cc1O)Nc1cccc(Cl)c1Cl)c1ccccc1` [TCMDC-140225] it was 74.86%; in that of `Cc1ccc(S(=O)(=O)N2CCN(C(=O)c3cc(-c4ccccc4)n[nH]3)CC2)cc1` [TCMDC-124401], -51.82%.

The term % Inhibition denotes the relative decrease from the control value, in per cent.
